# Rows were chosen to be rich in hits. Some 7.1% of all compounds tested hit in one or more screens of this group.
# IL1B secr inh: qHTS for Inhibitors of Inflammasome Signaling: IL-1-beta AlphaLISA Primary Screen. THP-1 LPS/ATP IL-1B secretion, AlphaLISA, 16 h; active compounds read low. activity change, % at 57.5 µM. actives 4.7% (n = 360,000). AID 743279, 2014; in the data active means activity change below about -50%; inconclusive means mostly about -30% to -49%; further: on the % scale 0 is the no-effect control and ±100 the full control effect
#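 THP-1 cells pretreated 1 hr with compounds (up to 57.5 uM final), then stimulated with LPS (250 ng/mL final) plus ATP (1.25 mM final); secreted IL-1B measured by AlphaLISA after 16 hr, decreased signal indicating inhibition.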
# ATXN viability: Viability Counterscreen for Primary qHTS for Inhibitors of ATXN expression; Potency, µM (highest dose often 56.7 µM), usual class: cytotoxic; S2 cells (HEK-293 line with an ATXN2-luciferase reporter) viability, CellTiter-Fluor protease fluorescence, 24 h; actives 0.49% (n = 400,000); further: potency means the concentration at half of the fitted maximal effect; nearly all actives have a fitted effect of over 40% in size
# SW480 rerep: A quantitative high throughput screen for small molecules that induce DNA re-replication in SW480 colon adenocarcinoma cells; SW480 DNA re-replication, Hoechst DNA content imaging, 48 h; Potency, µM (titrated, usually from 46.1 µM), without a hit: at the top dose re-replication activation, most hits filed as activators; actives 1.8% (n = 340,000); further: potency means the concentration at half of the fitted maximal effect; % of control where 0% means no effect; nearly all actives have a fitted effect of over 55% in size
#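 Cells (250 per well) received 23 nL compound or DMSO by pin tool and were kept 48 hr at 37 C, 5% CO2. Nuclei were then stained with Hoechst for 40 min and scanned for DNA content.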
# MCF10A rerep: A quantitative high throughput screen for small molecules that induce DNA re-replication in MCF 10a normal breast cells | actives 2.9% (n = 350,000) | Potency, µM (titrated, usually from 46.1 µM), for inactives: at the highest dose activity, positive = re-replication, usual class: activators | AID 624296, 2012 | MCF 10A DNA re-replication, Hoechst nuclear intensity, 48 h; further: potency means the concentration at half of the fitted maximal effect; % of control where 0% means no effect; nearly all actives have a fitted effect of over 50% in size
# ATXN2 expr inh: Primary qHTS for Inhibitors of ATXN expression; actives 0.72% (n = 360,000); HEK-293 ATXN2-luciferase reporter, luminescence, 24 h; Potency, µM (doses to about 57 µM), without a hit: top-dose activity change, negative = inhibition, actives largely listed as inhibitors; further: potency means the concentration at half of the fitted maximal effect; on the % scale 0 is the no-effect control and ±100 the full control effect; nearly all actives have a fitted effect of over 55% in size
#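 ATXN2-luciferase reporter cells (luciferase flanked by upstream and downstream ATXN2 gene portions) were treated 24 h at 37 °C with compounds at up to 57 uM. SteadyGlo luminescence gave expression; GF-AFC fluorescence gave viability.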
# PINK1 modulator: A Quantitative High throughput Screen to Identify Chemical Modulators of PINK1 Expression | Potency, µM (top dose mostly 76.6 µM), without a hit: at the top dose activation (PINK1 increase), actives largely listed as activators | PINK1 immunofluorescence, high-content cytometry, 24 h | actives 0.2% (n = 410,000); active means well fitted activation curve with a large enough effect; inconclusive means small, poorly fitted or top-dose-only effect; cell line not stated here; further: potency means the concentration at half of the fitted maximal effect; % of control where 0% means no effect; nearly all actives have a fitted effect of over 65% in size
#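 A stable cell line was treated with compounds at 5 concentrations for 24 hours, with CCCP as control. PINK1 levels and mitochondrial localization were measured by immunofluorescence with mitochondrial, cell and nuclear markers after fixation, read by laser-scanning cytometry.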
# * = called active by the depositor; i = inactive; ? = inconclusive; · = no result shown; [ ] = another dose, or the depositor's remark. Unless noted, the call rests on the fitted dose curve; in most records, active means well fitted curve in the direction sought with a large enough effect; inconclusive means small, poorly fitted or top-dose-only effect, or another doubt; inactive means no such curve, though single readings can be large; an effect the other way counts as inactive or inconclusive.
SMILES,IL1B secr inh,ATXN viability,SW480 rerep,MCF10A rerep,ATXN2 expr inh,PINK1 modulator
Nc1ccccc1-c1nc2ccccc2[nH]c1=O,-10,i,?,-2%,·,2%
O=C(Nc1cc(S(=O)(=O)N2CCCC2)ccc1Cl)c1cc(F)c(F)c(F)c1F,-99*,i,24%,?,-3%,5%
CN1CCN(C(=S)NC(=O)c2ccc(C(C)(C)C)cc2)CC1,2,i,2%,0%,7%,2%
CCOC(=O)c1ccccc1NC(=O)c1c(F)c(F)c(F)c(F)c1F,-69*,i,?,21µM*,-19%,-7%
CC1(C)CC(NC(=O)c2cc(Cl)ccc2Cl)CC(C)(C)N1,-5,i,9.2µM*,2%,-4%,0%
COc1ccccc1-c1sc2cc3c(cc2c1-c1ccc(OCCN2CCCCC2)cc1)OCO3,?,?,5%,10µM*,?,-2%
C/C(=N\O)c1cc(Cl)cc(Cl)c1O,-83*,i,7%,0%,20%,4%
Cc1cc(C)n(Cc2ccc(NC(=O)c3ccc(COc4ccccc4Br)cc3)cc2)n1,-75*,?,19%,51%,?,-3%[38.3 µM]
Cc1oc2c(c1C(=O)Nc1ccccc1Br)C1=NCCN1C=N2,·,i,·,·,-22%,2%
COc1ccc(C2=CC(c3ccc(F)cc3)n3nnnc3N2)cc1 (centres undefined),?,·,15µM*,23µM*,30%,-2%[38.3 µM]
COC(=O)c1ccc(OCC(O)CN2CCc3cc(OC)c(OC)cc3C2c2ccccc2)cc1 (centres undefined),-7,i,25%,21µM*,-35%,0%
C=C1C(=O)[C@@]23C(CC[C@@H]1[C@H]2O)[C@@]12CO[C@]3(O)[C@@H](O)[C@@H]1C(C)(C)CC[C@@H]2O (some centres undefined),·,·,·,·,9.7µM*,·
Cc1c(C(=O)NC2CCCCC2)sc2ncnc(N3CCN(c4ccccc4)CC3)c12,9,i,-2%,-1%,-8%,3%
CCOC(=O)C1CCCN(C(=O)c2cc(Nc3ccc(OC)cc3OC)nc3ccccc23)C1 (centres undefined),6,?,11%,16%,10%,-2%
CCn1c(=O)c2cc(C(=O)NCCCOC)sc2c2ccccc21,-50*,i,?,98%,-2%,6%
CC1(C)O[C@@H]2C[C@H]3[C@@H]4CCC5=CC(=O)C=C[C@]5(C)[C@@]4(F)[C@@H](O)C[C@]3(C)[C@]2(C(=O)CO)O1,?,i,12%,-1%,3%,6%
N#Cc1c(NC(=O)CSc2ncccn2)oc(-c2ccccc2)c1-c1ccccc1,5,i,-9%,18%,11%,-1%
c1ccc(-c2c[n+]3c(n2-c2ccccc2)SCC3)cc1,-10,i,21%,12%,-17%,1%
O=C(CN1C(=O)c2cccc3cccc1c23)N1CCN(c2ccccc2)CC1,5,i,?,23µM*,-10%,3%
COc1cccc(CNC(=O)c2c(OC)cc(=O)n3c2CCN(C(=O)c2ccc(C)cc2C)CC3)c1,·,i,·,·,·,-1%
COc1cc(/C=C/c2ccc3ccccc3n2)cc(OC)c1OC,·,·,·,·,·,6%
Cc1noc(C)c1CCC(=O)N1CCOc2ccc(CN3CCN(c4ccccn4)CC3)cc2C1,·,i,·,·,·,0%
COc1cccc(/C=N/NC(=O)CCn2cnc3ccccc32)c1,6,i,3.7µM*,?,-13%,-1%
CCOC(=O)C1=C(COC(=O)c2ccc(Cl)c(S(=O)(=O)N3CCOCC3)c2)NC(=O)NC1C (centres undefined),-2,i,-1%,5%,8%,-1%
O=C(c1ccc(S(=O)(=O)Cc2ccccc2Cl)c([N+](=O)[O-])c1)N1CCN(c2ccccn2)CC1,-103*,?,?,?,?,0%

# High-throughput results from PubChem BioAssay.
